Most compounds without a hit are left out; they make up all but 1.5% or so of the library.
RECQ1 inh: blocks DNA unwinding by human RECQ1. hit rate 0.54% among 240,000. P46063. AID 2549. Potency, µM (highest dose often 57.3 µM), without a hit: at the highest dose activity, negative = inhibition, actives largely listed as inhibitors. RECQ1 DNA unwinding, red fluorescence kinetic read;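 note: potency is the fitted concentration of half-maximal effect; plate controls were vehicle for no effect and no enzyme for full effect; nearly all actives have a fitted effect of over 30% in size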
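50 nM RECQ1T1 preincubated 15 min with compound in Tris pH 8.0 buffer with MgCl2, DTT, Tween-20 and 2.5 ug/ml poly(dI-dC); started with 200 nM TAMRA/BHQ-2 forked duplex and 2 mM ATP. Unwinding read as fluorescence (525/598 nm), two reads 2 h apart.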
FEN1 inh: human FEN1 inhibition | P39748 | Recombinant FEN1 flap cleavage, fluorescence, 15 min | Potency, µM (doses to about 114 µM), inactives show top-dose activity change, negative = inhibition, hits mostly inhibitors | hit rate 0.35% among 390,000; note: potency is the fitted concentration of half-maximal effect; nearly all actives have a fitted effect of over 65% in size
Target sequence (P39748 whole entry, looked up): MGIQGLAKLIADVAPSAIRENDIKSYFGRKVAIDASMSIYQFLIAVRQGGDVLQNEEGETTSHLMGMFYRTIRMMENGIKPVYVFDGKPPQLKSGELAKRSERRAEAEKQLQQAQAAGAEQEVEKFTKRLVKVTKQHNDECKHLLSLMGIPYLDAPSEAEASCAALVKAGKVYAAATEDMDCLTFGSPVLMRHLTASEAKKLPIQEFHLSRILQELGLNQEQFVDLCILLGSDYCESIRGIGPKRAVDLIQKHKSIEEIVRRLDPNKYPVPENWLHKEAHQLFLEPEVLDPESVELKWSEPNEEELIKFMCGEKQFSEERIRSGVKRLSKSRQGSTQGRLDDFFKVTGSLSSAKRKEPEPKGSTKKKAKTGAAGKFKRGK
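Nuclease activity of 10 nM FEN1 was measured after 15 min of room-temperature exposure to titrated compounds, by adding 50 nM flap substrate and reading plates at 0 and 15 min.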
BLM inh: blocks DNA unwinding by human BLM helicase. P54132. recombinant BLM DNA unwinding, fluorescence dequenching. Potency, µM (titrated, usually from 56.1 µM), without a hit: at the top dose activity change, negative = inhibition, hits mostly inhibitors. hit rate 0.2% among 350,000. AID 2528;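 note: potency is the fitted concentration of half-maximal effect; plate controls were vehicle for no effect and no enzyme for full effect; nearly all actives have a fitted effect of over 35% in size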
PI5P4Ka inh: inhibitors of human PI5P4K alpha; P48426; PI5P4Kalpha enzyme, ADP-Glo luminescence, 60 min; hits give low values; max response, %; hit rate 1.2% among 330,000; AID 652105; active = max response of -50% or lower; inconclusive = between -30% and -50%; inactive = -30% or higher; note: value at the top dose of about 77 µM
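Reactions run in 0.038 M HEPES pH 7.4, 0.28 mM EGTA, 0.1% CHAPS and 5% DMSO, with PI5P4Kalpha, substrate, compound and 5 microM ATP final, one hour at room temperature. Readout is ADP-Glo luminescence.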
APE1 inh: inhibitors of human APE1 endonuclease; AID 2517; Potency, µM (top dose mostly 65.8 µM), inactives show at the highest dose activity change, negative = inhibition, actives largely listed as inhibitors; P27695; hit rate 0.35% among 350,000; recombinant APE1, TAMRA/BHQ-2 abasic DNA cleavage fluorescence;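 note: potency is the fitted concentration of half-maximal effect; plate controls were vehicle for no effect and reference inhibitor for full effect; nearly all actives have a fitted effect of over 55% in size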
Target sequence (P27695 whole entry, looked up): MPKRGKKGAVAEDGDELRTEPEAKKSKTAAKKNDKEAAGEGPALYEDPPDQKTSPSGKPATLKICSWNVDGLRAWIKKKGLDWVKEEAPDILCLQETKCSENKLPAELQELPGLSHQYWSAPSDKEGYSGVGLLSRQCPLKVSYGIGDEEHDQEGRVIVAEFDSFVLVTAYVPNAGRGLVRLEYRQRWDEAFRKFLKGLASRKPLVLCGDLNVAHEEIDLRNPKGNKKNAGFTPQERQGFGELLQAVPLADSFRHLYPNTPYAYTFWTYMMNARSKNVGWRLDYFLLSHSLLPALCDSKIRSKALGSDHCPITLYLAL
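Incision of a quenched TAMRA/BHQ-2 THF abasic-site duplex (50 nM) by 0.75 nM APE1, after 15 min compound preincubation, measured as fluorescence increase over three 60 s reads. Values normalized to buffer, DMSO and NSC13755 control wells.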
WRN helicase inh: inhibitors of human WRN helicase. Q14191. WRN helicase unwinding, fluorescent forked duplex, kinetic. Potency, µM (series often up to 114 µM), without a hit: top-dose activity change, negative = inhibition, hits mostly inhibitors. hit rate 0.46% among 360,000. AID 651768; note: potency is the fitted concentration of half-maximal effect; nearly all actives have a fitted effect of over 55% in size
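Primary qHTS, 1536-well format. 20 nM WRN + compound, 15 min RT; start with 100 nM forked fluorophore/quencher duplex, 2 mM ATP (final); kinetic read ex 525/em 598 nm.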
* = called active by the depositor; [ ] = dose if it differs, or a comment. Unless noted, calls come from the whole dose curve; as a rule, active = well fitted curve in the direction sought with a large enough effect; inconclusive = small, poorly fitted or top-dose-only effect, or another doubt; inactive = no such curve, though single readings can be large; an effect the other way counts as inactive or inconclusive. Unless noted, % is set by controls: 0 for no effect and ±100 for the full control effect.

Results for C=CCn1c(SCc2nc3sc(C(=O)O)c(C)c3c(=O)[nH]2)nnc1-c1ccc(C(C)(C)C)cc1 ?
RECQ1 inh: -2.4%; FEN1 inh: 44.7µM*; BLM inh: -4.6%; PI5P4Ka inh: -50.9*; APE1 inh: inconclusive; WRN helicase inh: inconclusive

Results for CC[C@H](C)[C@H](NC(=O)[C@H](CCC(=O)O)NC(=O)[C@@H](N)CO)C(=O)N[C@@H](CCC(N)=O)C(=O)N[C@@H](CC(C)C)C(=O)N[C@@H](CCSC)C(=O)N[C@@H](Cc1cnc[nH]1)C(=O)N[C@@H](CC(N)=O)C(=O)N[C@@H](CC(C)C)C(=O)NCC(=O)N[C@@H](CCCCN)C(=O)N[C@@H](Cc1cnc[nH]1)C(=O)N[C@@H](CC(C)C)C(=O)N[C@@H](CC(N)=O)C(=O)N[C@@H](CO)C(=O)N[C@@H](CCSC)C(=O)N[C@@H](CCC(=O)O)C(=O)N[C@@H](CCCNC(=N)N)C(=O)N[C@H](C(=O)N[C@@H](CCC(=O)O)C(=O)N[C@@H](Cc1c[nH]c2ccccc12)C(=O)N[C@@H](CC(C)C)C(=O)N[C@@H](CCCNC(=N)N)C(=O)N[C@@H](CCCCN)C(=O)N[C@@H](CCCCN)C(=O)N[C@@H](CC(C)C)C(=O)N[C@@H](CCC(N)=O)C(=O)N[C@@H](CC(=O)O)C(=O)N[C@H](C(=O)N[C@@H](Cc1cnc[nH]1)C(=O)N[C@@H](CC(N)=O)C(=O)N[C@@H](Cc1ccccc1)C(=O)O)C(C)C)C(C)C ?
RECQ1 inh: -10.4%; BLM inh: -1.5%; APE1 inh: -0.1%

Results for O=C1c2ccccc2NC(c2cccc(F)c2)N1Cc1ccco1 (configuration not stated) ?
RECQ1 inh: -19.3%; FEN1 inh: -6.0%; BLM inh: inconclusive; APE1 inh: 7.94µM*; WRN helicase inh: -22.2%

How did CCCCCCCCN1[C@@H](CC(C)=O)c2ccc(/C=C/C(C)=O)cc2S1(=O)=O do in these assays?
FEN1 inh: 0.8%

What do the screens show for `COC(=O)c1sc(-c2ccc(Cl)cc2)cc1NC(=O)CSCC(=O)O`?
RECQ1 inh: -5.0%; FEN1 inh: -19.6%; BLM inh: 1.4%; PI5P4Ka inh: -53.3*; APE1 inh: -5.1%; WRN helicase inh: -4.0%

How did CCN1C(=O)c2cccc3c(Cl)ccc(c23)C1=O do in these assays?
RECQ1 inh: inactive; FEN1 inh: -0.5%; BLM inh: 3.2%; PI5P4Ka inh: 2.1; APE1 inh: -2.5%; WRN helicase inh: -4.2%

What do the screens show for `CC(=O)Oc1cc(C)c(OC(C)=O)c2ccccc12`?
BLM inh: 3.6%

Results for CN(C)CCNC(=O)c1cccc2nc3c(ccc4ccccc43)nc12 ?
FEN1 inh: 12.6µM*; PI5P4Ka inh: 20.8; WRN helicase inh: inconclusive

How did Cc1ccc(C2C(/C=C3/SC(=S)NC3=O)=C(c3cccs3)Oc3ccccc32)cc1 (configuration not stated) do in these assays?
RECQ1 inh: inconclusive; FEN1 inh: inconclusive; BLM inh: -25.6%; APE1 inh: -8.3%; WRN helicase inh: 79.4µM*

How did COc1cc(/C=C2\C(=O)N(c3cccc(C(=O)O)c3)N=C2C)ccc1OCc1ccccc1 do in these assays?
PI5P4Ka inh: -7.6; WRN helicase inh: 2.67µM*

Results for Cc1ccc(/C=C/C(=O)O)cc1S(=O)(=O)N(CCO)CCO ?
RECQ1 inh: -2.6%; FEN1 inh: -0.9%; BLM inh: -0.9%; PI5P4Ka inh: -59.0*; APE1 inh: 11.8%; WRN helicase inh: 8.3%

How did NC(=O)c1c(NC(=O)COC(=O)c2ccc(O)c(Cl)c2)sc2c1CCCC2 do in these assays?
FEN1 inh: inconclusive; PI5P4Ka inh: -55.3*; APE1 inh: -10.4%; WRN helicase inh: -32.7%

What do the screens show for `COc1ccc(CNC(=O)c2cc3c(=O)n4ccccc4nc3n(Cc3cccnc3)c2=N)cc1`?
RECQ1 inh: 14.1µM*; FEN1 inh: -10.8%; BLM inh: -10.2%; APE1 inh: 16.4%; WRN helicase inh: -23.5%

Results for N#CC1=C(N)SC(N)=C(C#N)C1c1ccoc1 ?
RECQ1 inh: -13.9%; BLM inh: inconclusive; APE1 inh: inconclusive

How did COc1cc2nc(N3CCN(c4cc(C)ccc4C)CC3)nc(N)c2cc1OC do in these assays?
FEN1 inh: -8.2%; BLM inh: 2.7%; PI5P4Ka inh: inconclusive; APE1 inh: 29.1%; WRN helicase inh: 14.0%

Results for Cc1ccc(N=Cc2cc3c(cc2[N+](=O)[O-])OCO3)cc1[N+](=O)[O-] ?
FEN1 inh: -2.9%; PI5P4Ka inh: -64.5*; WRN helicase inh: -4.9%

Results for O=C(N/N=C/c1ccccn1)c1cc(-c2ccc3ccccc3c2)n[nH]1 ?
RECQ1 inh: -27.0%; FEN1 inh: 44.7µM*; BLM inh: inconclusive; PI5P4Ka inh: inconclusive; APE1 inh: -2.2%; WRN helicase inh: inconclusive

How did Cc1cc(C)nc(N/N=C/c2sccc2C)n1 do in these assays?
RECQ1 inh: inactive; FEN1 inh: -4.5%; BLM inh: -3.8%; PI5P4Ka inh: -53.1*; APE1 inh: 6.7%; WRN helicase inh: -6.6%

Results for C1=Cc2ccccc2/C1=C\c1ccc(/C=C2\C=Cc3ccccc32)cc1 ?
FEN1 inh: 14.2%

Results for O=c1c(O[C@H]2O[C@@H](CO)[C@H](O)[C@@H](O)[C@@H]2O)c(-c2ccc(O)cc2)oc2cc(O)cc(O)c12 ?
FEN1 inh: 4.3%; PI5P4Ka inh: -11.6; APE1 inh: 21.2µM*; WRN helicase inh: 11.7%

What do the screens show for `CSc1ccc(C2N=C(c3ccccc3)NO2)cc1` (configuration not stated)?
FEN1 inh: 14.9%; BLM inh: -6.4%; PI5P4Ka inh: 2.5; APE1 inh: 16.7%; WRN helicase inh: 3.9%

What do the screens show for `CC(=O)Nc1ccc2nc3c(=O)n(C)c(=O)n(C)c3nc2c1`?
RECQ1 inh: -2.2%; FEN1 inh: inconclusive; BLM inh: -25.1%; PI5P4Ka inh: inconclusive; APE1 inh: -9.6%; WRN helicase inh: 10µM*

How did O=C(COC(=O)c1cc(-c2ccc(Cl)s2)nc2ccccc12)NCc1ccco1 do in these assays?
RECQ1 inh: 13.4%; FEN1 inh: 3.4%; BLM inh: -3.5%; PI5P4Ka inh: inconclusive; APE1 inh: -6.2%; WRN helicase inh: 35.5µM*

What do the screens show for `COc1cc2nc(N3CCNCC3)nc(N)c2cc1OC`?
RECQ1 inh: 15.4%; FEN1 inh: 56.2µM*; BLM inh: 33.9%; PI5P4Ka inh: inconclusive; APE1 inh: 19.3%; WRN helicase inh: inconclusive

How did CCN(CCCCO)c1nc(C)nc2c1c(C)c(C)n2-c1c(C)cc(C)cc1C do in these assays?
RECQ1 inh: -13.8%; BLM inh: -12.6%; APE1 inh: -1.6%

What do the screens show for `O=[N+]([O-])c1cc(/C=N/n2c(-c3ccncc3)n[nH]c2=S)ccc1Cl`?
RECQ1 inh: 4.47µM*; FEN1 inh: 50.1µM*; BLM inh: -28.4%; PI5P4Ka inh: inconclusive; APE1 inh: -15.5%; WRN helicase inh: inconclusive

What do the screens show for `Cc1c2cnn(CC(=O)N3CCN(c4ccc(F)cc4)CC3)c(=O)c2c(C)n1Cc1ccccc1F`?
FEN1 inh: -2.6%; BLM inh: -1.7%

How did O=C(CNC(=O)c1[nH]cnc1C(=O)N[C@@H](Cc1ccccc1)C(=O)OCc1ccccc1)OCc1ccccc1 do in these assays?
FEN1 inh: 6.1%; BLM inh: -9.0%; PI5P4Ka inh: 9.9; APE1 inh: 18.9%; WRN helicase inh: -6.5%

Results for Cc1ccc(C)c(C(=O)NCCN(C)C)c1 ?
RECQ1 inh: -0.7%; FEN1 inh: -15.0%; BLM inh: -2.2%; PI5P4Ka inh: -5.7; APE1 inh: -3.7%; WRN helicase inh: -3.9%

How did COC(=O)C1=C(C)OC(N)=C(C#N)C1c1ccccc1F (configuration not stated) do in these assays?
RECQ1 inh: -5.3%; FEN1 inh: -4.0%; BLM inh: -3.6%; APE1 inh: -1.2%; WRN helicase inh: 5.4%

How did O=C(Sc1cccc2cccnc12)c1ccc(F)cc1 do in these assays?
RECQ1 inh: -8.7%; BLM inh: -3.4%; APE1 inh: 20.9%

Screening results as filed in PubChem.
